Reference: the supplement of paper PMC10849652
Targets with a hit are over-represented here; the source holds about 7,900 in all. About 0.6% of all pairs of compound and target were hits.

Experiments:
Assay in all cases: log2 fold change, soluble protein after heating vs DMSO (PISA); higher = thermal stabilisation; K562 cells, 10 uM, 30 min; active = over 0.2 and 3.5 SD of the protein, either way, in both replicates (recomputed)
[1] = compound: C1=CC=C(C=C1)[C@H](COC2=CC3=C(C=C2)NC(=O)N3)NC(=O)C4=CC=CN(C4=O)CC5=CC(=C(C=C5)F)F
Method in brief: (§1)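 Thermal stability values are relative to control samples and come from duplicates. They are expressed as log2 fold changes. For measurement, K562 cells (2×10^6 cells/mL) received 10 μM compound for 30 min, and aliquots were heated for 3 min over 48°C-58°C, pooled, and extracted at 4°C in PBS with 0.5% NP-40. Soluble protein, the supernatant after 21,000xg for 90 min, was quantified by TMTpro 16plex LC-MS/MS with equalised channel sums.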

[2] = compound: CC1=C(SC2=C1C(=N[C@H](C3=NN=C(N32)C)CC(=O)N)C4=CC=C(C=C4)Cl)C
Method in brief: as §1

[3] = compound: CC1=C2C(=CC=C1)N=C(N(C2=O)C3=CC=CC=C3C)CN4C=NC5=C(N=CN=C54)N
Method in brief: as §1

[4] = compound: Cc1sc2c(c1C)C(c1ccc(Cl)cc1)=N[C@@H](CC(=O)OC(C)(C)C)c1nnc(C)n1-2
Method in brief: as §1

[5] = compound: c1ccc([C@@H]2C[C@H]2NC2CCNCC2)cc1
Method in brief: as §1

Measured: log2 fold change

CBS (UniProt P35520)
UniProt P35520, sequence (P35520 whole entry, looked up): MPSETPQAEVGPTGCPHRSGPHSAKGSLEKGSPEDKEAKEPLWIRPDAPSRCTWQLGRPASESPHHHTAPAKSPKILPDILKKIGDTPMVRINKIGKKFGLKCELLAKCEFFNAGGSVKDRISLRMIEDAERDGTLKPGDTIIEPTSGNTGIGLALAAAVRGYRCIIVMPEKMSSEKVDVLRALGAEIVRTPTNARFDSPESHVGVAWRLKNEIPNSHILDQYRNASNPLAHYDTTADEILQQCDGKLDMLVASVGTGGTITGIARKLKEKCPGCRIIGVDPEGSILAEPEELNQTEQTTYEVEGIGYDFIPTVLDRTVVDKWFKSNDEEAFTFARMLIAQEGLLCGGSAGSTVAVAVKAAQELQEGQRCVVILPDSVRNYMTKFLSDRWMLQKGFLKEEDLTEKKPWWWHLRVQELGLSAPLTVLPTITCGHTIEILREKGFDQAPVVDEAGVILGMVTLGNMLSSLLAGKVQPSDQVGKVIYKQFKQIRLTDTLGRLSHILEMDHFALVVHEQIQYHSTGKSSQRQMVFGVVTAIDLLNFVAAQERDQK
inactive: [1] -0.029 | [2] 0.07 | [3] 0.016 | [4] -0.014 | [5] -0.026

CDK11B (UniProt P21127)
inactive: [1] -0.05 | [2] 0.015 | [3] 0.137 | [4] -0.01 | [5] 0.059

C4A (UniProt P0C0L4)
inactive: [1] -0.158 | [2] -0.067 | [3] 0.127 | [4] -0.101 | [5] -0.01

CCNDBP1 (UniProt O95273)
inactive: [1] 0.023 | [2] -0.118 | [3] 0.182 | [4] 0.007 | [5] 0.047

CETN2 (UniProt P41208)
inactive: [1] 0.027 | [2] 0.046 | [3] -0.012 | [4] 0.06 | [5] 0.08

CALB1 (UniProt P05937)
inactive: [1] 0.001 | [2] 0.009 | [3] -0.045 | [4] -0.068 | [5] 0.026

CPSF1 (UniProt Q10570)
inactive: [1] -0.012 | [2] -0.049 | [3] -0.017 | [4] 0.132 | [5] 0.006

CDK9 isoform 2 (UniProt P50750)
inactive: [1] -0.007 | [2] -0.03 | [3] 0 | [4] 0.089 | [5] 0

CEMIP2 (UniProt Q9UHN6)
UniProt Q9UHN6, sequence (Q9UHN6 whole entry, looked up): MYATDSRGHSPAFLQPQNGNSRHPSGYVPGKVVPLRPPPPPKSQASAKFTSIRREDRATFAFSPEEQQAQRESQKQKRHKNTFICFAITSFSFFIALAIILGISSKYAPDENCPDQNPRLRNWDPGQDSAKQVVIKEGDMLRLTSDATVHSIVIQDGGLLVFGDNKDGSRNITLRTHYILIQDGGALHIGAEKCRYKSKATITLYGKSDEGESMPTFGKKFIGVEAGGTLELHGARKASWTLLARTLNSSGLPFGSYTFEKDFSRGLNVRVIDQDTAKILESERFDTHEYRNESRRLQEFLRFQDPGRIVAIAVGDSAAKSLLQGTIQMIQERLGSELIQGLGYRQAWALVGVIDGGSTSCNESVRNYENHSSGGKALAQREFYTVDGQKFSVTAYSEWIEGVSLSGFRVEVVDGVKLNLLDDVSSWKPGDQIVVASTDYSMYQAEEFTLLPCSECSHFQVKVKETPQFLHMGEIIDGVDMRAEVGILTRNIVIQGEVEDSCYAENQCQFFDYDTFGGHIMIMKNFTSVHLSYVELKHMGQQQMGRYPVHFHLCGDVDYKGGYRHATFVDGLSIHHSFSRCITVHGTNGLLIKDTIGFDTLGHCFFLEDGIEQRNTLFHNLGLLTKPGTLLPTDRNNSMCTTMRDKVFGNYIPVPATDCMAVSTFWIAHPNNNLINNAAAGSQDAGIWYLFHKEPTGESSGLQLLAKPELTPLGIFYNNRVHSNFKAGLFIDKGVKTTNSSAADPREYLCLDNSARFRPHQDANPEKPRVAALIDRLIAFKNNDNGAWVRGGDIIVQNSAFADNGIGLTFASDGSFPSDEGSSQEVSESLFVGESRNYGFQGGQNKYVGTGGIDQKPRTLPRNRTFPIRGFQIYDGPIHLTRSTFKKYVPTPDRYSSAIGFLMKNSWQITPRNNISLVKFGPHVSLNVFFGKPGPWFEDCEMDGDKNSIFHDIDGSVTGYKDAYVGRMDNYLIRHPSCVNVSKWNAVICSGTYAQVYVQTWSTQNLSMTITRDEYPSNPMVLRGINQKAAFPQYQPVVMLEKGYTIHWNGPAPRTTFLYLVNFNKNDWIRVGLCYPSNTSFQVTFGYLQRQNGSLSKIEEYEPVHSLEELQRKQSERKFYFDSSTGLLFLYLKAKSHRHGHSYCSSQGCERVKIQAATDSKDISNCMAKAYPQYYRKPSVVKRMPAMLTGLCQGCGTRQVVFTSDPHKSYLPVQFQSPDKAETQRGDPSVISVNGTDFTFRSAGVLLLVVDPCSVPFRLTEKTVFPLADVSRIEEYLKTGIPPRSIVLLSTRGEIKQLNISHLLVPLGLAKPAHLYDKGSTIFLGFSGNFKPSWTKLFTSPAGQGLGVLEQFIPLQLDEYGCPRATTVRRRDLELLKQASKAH
inactive: [1] -0.03 | [2] -0.017 | [3] 0.08 | [4] -0.04 | [5] 0.081

COQ9 (UniProt O75208)
inactive: [1] -0.068 | [2] -0.025 | [3] 0.053 | [4] -0.081 | [5] 0.036

CIT isoform 4 (UniProt O14578)
inactive: [1] -0.055 | [2] 0.002 | [3] 0.001 | [4] -0.011 | [5] 0.009

COX7B (UniProt P24311)
inactive: [1] -0.003 | [2] 0.001 | [3] 0.063 | [4] -0.018 | [5] 0.018

CLN3 (UniProt Q13286)
inactive: [1] 0.005 | [2] -0.032 | [3] -0.315 | [4] -0.119 | [5] 0.087

CHD4 isoform 2 (UniProt Q14839)
inactive: [1] -0.065 | [2] 0 | [3] 0.021 | [4] 0.049 | [5] 0.032

CD81 (UniProt P60033)
inactive: [1] -0.083 | [2] -0.013 | [3] -0.035 | [4] 0.03 | [5] 0.109

CSTF3 (UniProt Q12996)
inactive: [1] -0.005 | [2] 0.064 | [3] -0.007 | [4] 0.03 | [5] -0.016

CDK5RAP3 isoform 4 (UniProt Q96JB5)
inactive: [1] -0.042 | [2] 0.054 | [3] 0.099 | [4] 0 | [5] -0.05

CHMP4B (UniProt Q9H444)
inactive: [1] -0.015 | [2] -0.004 | [3] 0.031 | [4] 0.056 | [5] 0.054

CLINT1 (UniProt Q14677)
inactive: [1] 0.063 | [2] 0.131 | [3] -0.005 | [4] -0.009 | [5] 0.157

CCDC9 (UniProt Q9Y3X0)
inactive: [1] -0.019 | [2] -0.012 | [3] -0.118 | [4] 0.091 | [5] 0.041

C9orf72 (UniProt Q96LT7)
inactive: [1] 0.02 | [2] 0.009 | [3] 0.085 | [4] -0.115 | [5] 0.002

CES2 isoform 4 (UniProt O00748)
inactive: [1] 0.041 | [2] -0.069 | [3] 0.061 | [4] 0.118 | [5] -0.141

CPSF7 isoform 3 (UniProt Q8N684)
inactive: [1] 0.007 | [2] 0.013 | [3] -0.012 | [4] 0.017 | [5] -0.013

CDK6 (UniProt Q00534)
inactive: [1] -0.005 | [2] -0.002 | [3] 0.005 | [4] -0.036 | [5] -0.055

CSNK2A2 (UniProt P19784)
UniProt P19784, sequence (P19784 whole entry, looked up): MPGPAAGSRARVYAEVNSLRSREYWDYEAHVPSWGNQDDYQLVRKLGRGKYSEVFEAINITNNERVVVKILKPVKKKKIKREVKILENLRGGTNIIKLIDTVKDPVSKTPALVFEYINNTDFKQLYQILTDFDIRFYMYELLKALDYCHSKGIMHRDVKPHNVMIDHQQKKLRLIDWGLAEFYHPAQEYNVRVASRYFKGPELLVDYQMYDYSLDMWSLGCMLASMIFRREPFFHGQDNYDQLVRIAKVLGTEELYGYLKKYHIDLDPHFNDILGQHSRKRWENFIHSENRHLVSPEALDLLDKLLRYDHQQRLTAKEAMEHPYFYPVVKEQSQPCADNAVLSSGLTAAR
inactive: [1] -0.025 | [2] 0.08 | [3] 0.052 | [4] 0.028 | [5] 0.012

CRKL (UniProt P46109)
inactive: [1] 0.01 | [2] 0.041 | [3] 0.032 | [4] 0.016 | [5] -0.002

CAVIN1 (UniProt Q6NZI2)
inactive: [1] 0.017 | [2] -0.127 | [3] -0.103 | [4] 0.101 | [5] 0

CLPTM1L (UniProt Q96KA5)
inactive: [1] -0.011 | [2] 0.013 | [3] 0.024 | [4] -0.145 | [5] 0.01

CTBS (UniProt Q01459)
inactive: [1] 0.082 | [2] -0.002 | [3] 0.014 | [4] -0.019 | [5] -0.006

CLUH, A0A494C0R8
inactive: [1] -0.121 | [2] -0.004 | [3] 0.025 | [4] 0.152 | [5] 0.096

CDC26 (UniProt Q8NHZ8)
inactive: [1] 0.05 | [2] 0.027 | [3] -0.346 | [4] -0.038 | [5] 0.022

C19orf53 (UniProt Q9UNZ5)
inactive: [1] 0.105 | [2] -0.258 | [3] -0.266 | [4] 0.203 | [5] -0.01

COPS4 (UniProt Q9BT78)
inactive: [1] 0.04 | [2] 0.023 | [3] 0.016 | [4] -0.01 | [5] -0.011

CCM2 isoform 2 (UniProt Q9BSQ5)
inactive: [1] 0.013 | [2] 0.144 | [3] 0.046 | [4] -0.161 | [5] -0.046

CDKN2AIP (UniProt Q9NXV6)
inactive: [1] -0.036 | [2] -0.044 | [3] -0.008 | [4] 0.021 | [5] -0.014

CASP2 (UniProt P42575)
UniProt P42575, sequence (P42575 whole entry, looked up): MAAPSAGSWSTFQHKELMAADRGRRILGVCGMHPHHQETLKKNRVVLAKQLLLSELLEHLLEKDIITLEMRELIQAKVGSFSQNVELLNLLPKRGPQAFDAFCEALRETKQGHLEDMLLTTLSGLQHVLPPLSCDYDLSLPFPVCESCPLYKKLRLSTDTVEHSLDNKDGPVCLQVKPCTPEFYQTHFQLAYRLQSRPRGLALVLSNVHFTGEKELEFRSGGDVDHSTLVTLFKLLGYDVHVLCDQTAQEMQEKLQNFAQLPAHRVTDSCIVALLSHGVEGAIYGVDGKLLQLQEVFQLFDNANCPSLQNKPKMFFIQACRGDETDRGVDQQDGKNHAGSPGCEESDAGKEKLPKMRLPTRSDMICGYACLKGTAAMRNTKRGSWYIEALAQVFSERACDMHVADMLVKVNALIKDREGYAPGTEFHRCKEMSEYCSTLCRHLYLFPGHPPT
inactive: [1] -0.039 | [2] 0.016 | [3] 0.027 | [4] -0.01 | [5] -0.039

CCNT1 (UniProt O60563)
inactive: [1] 0.108 | [2] -0.022 | [3] -0.036 | [4] 0.085 | [5] 0.072

CNOT2 (UniProt Q9NZN8)
inactive: [1] 0.024 | [2] -0.014 | [3] 0.056 | [4] 0.031 | [5] -0.002

CCAR2 isoform 2 (UniProt Q8N163)
inactive: [1] -0.057 | [2] -0.014 | [3] 0.079 | [4] -0.089 | [5] 0.011

COMT (UniProt P21964)
inactive: [1] 0.024 | [2] 0.142 | [3] 0.09 | [4] -0.028 | [5] -0.038

CPT1A (UniProt P50416)
inactive: [1] 0.095 | [2] 0.011 | [3] 0.125 | [4] -0.022 | [5] -0.118

CCAR1 (UniProt Q8IX12)
inactive: [1] -0.129 | [2] 0.061 | [3] 0.043 | [4] 0.044 | [5] -0.043

CSK (UniProt P41240)
inactive: [1] -0.096 | [2] 0.051 | [3] 0.057 | [4] 0.011 | [5] -0.032

CKB (UniProt P12277)
inactive: [1] -0.1 | [2] 0.01 | [3] 0.038 | [4] -0.022 | [5] -0.118

CPSF3 (UniProt Q9UKF6)
inactive: [1] -0.016 | [2] 0.024 | [3] 0.036 | [4] -0.026 | [5] 0.009

CAMKK2 (UniProt Q96RR4)
inactive: [1] -0.047 | [2] 0.388 | [3] 0.023 | [4] 0.019 | [5] 0.149

CDC123 (UniProt O75794)
inactive: [1] -0.036 | [2] 0 | [3] 0.03 | [4] -0.018 | [5] -0.029

CDK13 (UniProt Q14004)
UniProt Q14004, sequence (Q14004 whole entry, looked up): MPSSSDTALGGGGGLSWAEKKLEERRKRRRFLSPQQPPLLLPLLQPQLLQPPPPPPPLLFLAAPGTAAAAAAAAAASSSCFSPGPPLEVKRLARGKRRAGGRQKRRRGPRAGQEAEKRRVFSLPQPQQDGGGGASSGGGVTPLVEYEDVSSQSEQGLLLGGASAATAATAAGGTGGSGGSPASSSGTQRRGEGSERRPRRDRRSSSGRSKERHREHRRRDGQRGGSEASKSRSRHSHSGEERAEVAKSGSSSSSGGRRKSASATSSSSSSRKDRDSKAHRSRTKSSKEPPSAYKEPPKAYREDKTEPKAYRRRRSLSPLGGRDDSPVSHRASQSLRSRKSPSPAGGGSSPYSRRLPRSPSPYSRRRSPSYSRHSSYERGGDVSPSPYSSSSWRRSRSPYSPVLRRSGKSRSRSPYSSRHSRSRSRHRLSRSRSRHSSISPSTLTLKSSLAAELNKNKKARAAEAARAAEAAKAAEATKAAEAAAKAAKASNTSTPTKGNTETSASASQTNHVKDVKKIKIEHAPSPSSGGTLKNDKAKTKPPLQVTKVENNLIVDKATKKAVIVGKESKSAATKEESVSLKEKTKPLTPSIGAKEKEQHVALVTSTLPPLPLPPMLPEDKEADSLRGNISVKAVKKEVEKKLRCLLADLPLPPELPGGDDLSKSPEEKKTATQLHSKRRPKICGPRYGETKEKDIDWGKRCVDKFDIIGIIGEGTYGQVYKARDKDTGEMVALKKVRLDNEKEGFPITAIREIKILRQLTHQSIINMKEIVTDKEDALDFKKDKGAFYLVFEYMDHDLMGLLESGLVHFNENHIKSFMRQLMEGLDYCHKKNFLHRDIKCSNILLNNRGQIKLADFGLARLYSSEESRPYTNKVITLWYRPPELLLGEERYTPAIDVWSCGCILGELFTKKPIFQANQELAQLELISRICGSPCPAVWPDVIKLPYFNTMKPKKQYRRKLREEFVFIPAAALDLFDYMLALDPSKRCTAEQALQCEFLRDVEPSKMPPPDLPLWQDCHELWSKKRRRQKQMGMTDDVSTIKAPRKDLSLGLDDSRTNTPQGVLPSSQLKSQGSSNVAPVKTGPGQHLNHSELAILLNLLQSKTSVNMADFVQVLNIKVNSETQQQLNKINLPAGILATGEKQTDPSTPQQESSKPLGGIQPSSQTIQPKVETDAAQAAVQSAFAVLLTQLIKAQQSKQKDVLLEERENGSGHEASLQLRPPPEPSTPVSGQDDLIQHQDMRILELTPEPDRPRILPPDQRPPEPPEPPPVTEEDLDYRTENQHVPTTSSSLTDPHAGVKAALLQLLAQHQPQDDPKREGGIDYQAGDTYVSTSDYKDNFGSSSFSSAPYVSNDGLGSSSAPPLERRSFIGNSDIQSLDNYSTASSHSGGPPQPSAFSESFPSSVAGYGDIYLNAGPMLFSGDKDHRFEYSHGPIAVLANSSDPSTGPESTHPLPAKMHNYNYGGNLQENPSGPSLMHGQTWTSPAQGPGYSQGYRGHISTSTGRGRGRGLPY
inactive: [1] 0.031 | [2] 0.019 | [3] -0.017 | [4] 0.161 | [5] -0.004

CRYM-AS1 (UniProt A6NIL9)
inactive: [1] -0.295 | [2] 0.037 | [3] 0.297 | [4] -0.201 | [5] -0.002

CMTR1 (UniProt Q8N1G2)
UniProt Q8N1G2, sequence (Q8N1G2 whole entry, looked up): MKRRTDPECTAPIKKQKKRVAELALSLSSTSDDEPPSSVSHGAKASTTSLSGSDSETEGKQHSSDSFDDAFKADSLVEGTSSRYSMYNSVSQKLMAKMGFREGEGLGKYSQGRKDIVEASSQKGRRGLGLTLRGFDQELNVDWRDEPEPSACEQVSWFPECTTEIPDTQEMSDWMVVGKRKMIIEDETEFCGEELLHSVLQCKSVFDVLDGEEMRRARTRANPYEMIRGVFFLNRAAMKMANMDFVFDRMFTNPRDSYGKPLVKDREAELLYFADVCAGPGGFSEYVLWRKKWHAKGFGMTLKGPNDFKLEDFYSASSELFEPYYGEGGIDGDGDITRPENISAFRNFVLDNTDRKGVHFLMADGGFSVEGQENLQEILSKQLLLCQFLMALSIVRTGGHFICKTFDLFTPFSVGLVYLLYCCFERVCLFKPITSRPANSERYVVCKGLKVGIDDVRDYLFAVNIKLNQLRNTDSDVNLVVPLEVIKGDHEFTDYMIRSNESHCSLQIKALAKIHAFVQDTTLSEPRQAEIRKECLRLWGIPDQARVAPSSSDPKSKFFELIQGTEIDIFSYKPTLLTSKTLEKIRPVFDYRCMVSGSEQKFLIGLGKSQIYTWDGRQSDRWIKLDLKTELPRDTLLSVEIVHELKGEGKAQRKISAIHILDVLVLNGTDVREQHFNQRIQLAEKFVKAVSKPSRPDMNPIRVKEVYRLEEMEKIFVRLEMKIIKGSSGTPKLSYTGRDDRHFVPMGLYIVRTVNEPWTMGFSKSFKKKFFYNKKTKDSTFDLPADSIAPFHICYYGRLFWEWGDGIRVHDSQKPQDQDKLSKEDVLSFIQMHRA
inactive: [1] -0.008 | [2] 0.033 | [3] 0.07 | [4] -0.009 | [5] -0.04

CLPTM1L (UniProt G5E9Z2)
inactive: [1] -0.22 | [2] 0.148 | [3] -0.012 | [4] -0.07 | [5] -0.1

C16orf58 (UniProt Q96GQ5)
inactive: [1] 0.023 | [2] 0.025 | [3] 0.088 | [4] -0.042 | [5] 0.013

CSE1L (UniProt P55060)
inactive: [1] -0.024 | [2] 0.063 | [3] 0.033 | [4] -0.028 | [5] -0.009
